Data published in PubChem BioAssay AID743354 (Broad Institute, 2014).
Measured potencies and affinities stand elsewhere. Calls of active or inactive are those of the source.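 Rule for the calls: active = cytotoxic signal drop with a fitted half-maximal concentration at most twice the top valid tested dose; inconclusive = flat fit with moderate signal loss, or poor fit quality; inactive = opposite effect, flat response, or potency beyond limit.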

test: viability loss in HEK293 cells – cell-based, luminescence, dry powder, set 12, cytotoxicity control, dose response (AID 743354); conditions: HEK293T viability, CellTiter-Glo ATP luminescence, 72 h; series mostly up to 26 µM; activity change, negative = cytotoxic: at the top concentration

SMILES | activity change, negative = cytotoxic
CC(=O)c1ccc(N2CCN(C(=O)c3ccc4c(c3)OCO4)[C@H](C)C2)cc1 | -0.499% (inactive)
CN1c2ccc(-c3cccc(F)c3)cc2[C@@H]2[C@@H](CCN2C(=O)c2ccc3c(c2)OCO3)[C@@H]1CO | -1.34% (inactive)
COc1ccc(NC(=O)N2CC[C@@H]3[C@@H](CO)N(C)c4ccc(-c5ccc(F)cc5)cc4[C@@H]32)cc1 | -1.74% (inactive)
CN1c2ccc(-c3cccc(F)c3)cc2[C@H]2[C@H](CCN2C(=O)Cc2ccccc2)[C@H]1CO | -7.06% [at 23.5 µM] (inactive)
CC(=O)c1ccc(N2CCN(C(=O)c3ccc4c(c3)OCO4)CC2)cc1 | -6.96% (inactive)
COc1cccc(NC(=O)N2CC[C@@H]3[C@@H](CO)N(C)c4ccc(-c5cccc(F)c5)cc4[C@@H]32)c1 | -1.77% (inactive)
COc1ccccc1C(=O)N1CCN(c2ccc(C(C)=O)cc2)CC1 | -1.08% (inactive)
COc1ccc(NC(=O)N2CC[C@@H]3[C@@H](CO)N(C)c4ccc(-c5cccc(F)c5)cc4[C@@H]32)cc1 | 1.8% (inactive)
CN1c2ccc(-c3ccc(F)cc3)cc2[C@H]2[C@H](CCN2C(=O)Cc2ccccn2)[C@H]1CO | -0.802% (inactive)
CN1c2ccc(-c3cccc(F)c3)cc2[C@H]2[C@H](CCN2C(=O)Nc2ccccc2F)[C@H]1CO | -2.02% [at 23.5 µM] (inactive)
CNC(=O)c1ccc(N2CCN(C(=O)c3ccc4c(c3)OCO4)CC2)cc1 | -0.972% (inactive)
CC(C)NC(=O)N1CC[C@@H]2[C@@H](CO)N(C)c3ccc(-c4cccc(F)c4)cc3[C@@H]21 | -2.92% (inactive)
CN1c2ccc(-c3cccc(F)c3)cc2[C@H]2[C@H](CCN2C(=O)c2ccc3c(c2)OCO3)[C@@H]1CO | 3.57% (inactive)
CCCCCCCC(=O)N1CC[C@@H]2[C@@H](CO)N(C)c3ccc(-c4cccc(F)c4)cc3[C@@H]21 | 3.9% (inactive)
CCCNC(=O)N1CC[C@@H]2[C@@H](CO)N(C)c3ccc(-c4ccc(F)cc4)cc3[C@@H]21 | -1.65% (inactive)
CC(=O)c1ccc(N2CC3(CN(C(=O)c4ccc5c(c4)OCO5)C3)C2)cc1 | 3.16% (inactive)

SMILES | activity change, negative = cytotoxic
CN1c2ccc(-c3cccc(F)c3)cc2[C@H]2[C@H](CCN2C(=O)Cc2cccnc2)[C@H]1CO | -0.157% (inactive)
COc1ccccc1NC(=O)N1CC[C@@H]2[C@@H](CO)N(C)c3ccc(-c4ccc(F)cc4)cc3[C@@H]21 | -4.86% (inactive)
CN1c2ccc(-c3ccc(F)cc3)cc2[C@H]2[C@H](CCN2C(=O)Nc2cc(F)ccc2F)[C@H]1CO | -9.18% [at 23.5 µM] (inactive)
CCC(=O)N1CC[C@@H]2[C@@H](CO)N(C)c3ccc(-c4ccc(F)cc4)cc3[C@@H]21 | 2.33% [at 23.5 µM] (inactive)
CNS(=O)(=O)c1ccc(N2CCN(C(=O)c3ccc4c(c3)OCO4)CC2)cc1 | 1.42% (inactive)
CC(C)NC(=O)N1CC[C@@H]2[C@@H](CO)N(C)c3ccc(-c4ccc(F)cc4)cc3[C@@H]21 | -6.15% (inactive)
COCC(=O)N1CC[C@@H]2[C@@H](CO)N(C)c3ccc(-c4cccc(F)c4)cc3[C@@H]21 | -6.94% (inactive)
CC(=O)c1ccc(NCCNC(=O)c2ccc3c(c2)OCO3)cc1 | -0.945% (inactive)
CN1c2ccc(-c3cccc(F)c3)cc2[C@@H]2[C@@H](CCN2C(=O)c2ccc3c(c2)OCO3)[C@H]1CO | 1.77% (inactive)
COC(=O)c1ccc(N2CCN(C(=O)c3ccc4c(c3)OCO4)CC2)cc1 | 1.03% (inactive)
CN1c2ccc(-c3ccc(F)cc3)cc2[C@H]2[C@H](CCN2C(=O)Cc2cccnc2)[C@H]1CO | 2.81% [at 23.5 µM] (inactive)
CC(=O)c1ccc(N2CCN(C(=O)c3ccccc3Cl)CC2)cc1 | -1% (inactive)
CN1c2ccc(-c3ccc(F)cc3)cc2[C@H]2[C@H](CCN2C(=O)Nc2ccc(F)cc2)[C@H]1CO | -6.51% (inactive)
COc1ccccc1NC(=O)N1CC[C@@H]2[C@@H](CO)N(C)c3ccc(-c4cccc(F)c4)cc3[C@@H]21 | -4.14% [at 23.5 µM] (inactive)
CN(C)C(=O)c1ccc(N2CCN(C(=O)c3ccc4c(c3)OCO4)CC2)cc1 | -0.522% (inactive)
CN1c2ccc(-c3cccc(F)c3)cc2[C@H]2[C@H](CCN2C(=O)CCCCCCC(=O)O)[C@H]1CO | -2.42% (inactive)
